Compounds without any hit were thinned out: in the full panel of roughly 79,000, 15% have a hit. Active and inactive are the calls of the source. Cut-off read from the data, not from the text of the source: active = growth inhibition above about 70%; inactive = the rest.
Tests used:
[1] = NCI Yeast Anticancer Drug Screen. Data for the rad52 strain (AID 147);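 note: 0% = growth of vehicle-treated control cultures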; conditions: S. cerevisiae rad52 mutant growth inhibition, active compounds read high
Summary of the method: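 Screen used a yeast mutant impaired in DNA repair. After compound exposure, growth was measured. Values reflect inhibition compared with vehicle-treated cells.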

[2] = NCI Yeast Anticancer Drug Screen. Data for the wt1 strain (AID 149);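 note: 0% = growth of vehicle-treated wt1 cultures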; conditions: S. cerevisiae wt1 strain (SPY 50644) growth inhibition, active compounds read high
Summary of the method: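 Vehicle-normalised growth inhibition; strain wt1; compound exposure.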

[3] = NCI Yeast Anticancer Drug Screen. Data for the rad50EPP+ strain (AID 151);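 note: 0% = growth of vehicle-treated control cultures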; conditions: S. cerevisiae rad50 mutant strain, active compounds read high
Summary of the method: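 Exposing the rad50EPP+ strain to each compound, growth was compared with vehicle-only cultures to give inhibition.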

[4] = NCI Yeast Anticancer Drug Screen. Data for the mgt1 strain (AID 153); conditions: S. cerevisiae mgt1 mutant growth inhibition, active compounds read high
Summary of the method: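 Genetically defined yeast (mgt1) treated with compound; inhibition of growth expressed against vehicle-treated controls.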

[5] = NCI Yeast Anticancer Drug Screen. Data for the rad50 strain (AID 155);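 note: 0% = growth of vehicle-only cultures of the same strain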; conditions: S. cerevisiae rad50 strain growth inhibition, active compounds read high
Summary of the method: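 A DNA repair-deficient yeast mutant serves as the test organism; compound-induced growth inhibition is calculated against vehicle-treated cells.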

[6] = NCI Yeast Anticancer Drug Screen. Data for the mec2-1 strain (AID 157); conditions: S. cerevisiae mec2-1 strain, active compounds read high
Summary of the method: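 Readout is yeast growth inhibition, normalised to vehicle-treated controls, in the mec2-1 strain exposed to compound.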

[7] = NCI Yeast Anticancer Drug Screen. Data for the rad14 strain (AID 159);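 note: 0% = growth of vehicle-treated control cultures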; conditions: S. cerevisiae rad14 strain growth inhibition, active compounds read high
Summary of the method: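 Vehicle-treated cultures served as the baseline for growth inhibition of a DNA repair-mutant yeast strain exposed to each compound.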

[8] = NCI Yeast Anticancer Drug Screen. Data for the sgs1 mgt1 strain (AID 161);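 note: 0% = growth of cultures given vehicle only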; conditions: S. cerevisiae sgs1 mgt1 strain, active compounds read high
Summary of the method: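 Yeast cells carrying a defined DNA-repair defect were exposed to test compounds. Growth inhibition was measured relative to vehicle-treated controls.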

[9] = NCI Yeast Anticancer Drug Screen. Data for the CLN2oe strain (AID 163);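 note: 0% = growth of vehicle-only control cultures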; conditions: S. cerevisiae CLN2oe strain, active compounds read high
Summary of the method: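 Values reflect how much compound exposure reduced yeast growth, referenced to vehicle-exposed cells. Assay organism is a strain with a defined genetic change affecting cell-cycle control.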

[10] = NCI Yeast Anticancer Drug Screen. Data for the cln2 rad14 strain (AID 165);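 note: 0% = growth equal to vehicle treated cultures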; conditions: S. cerevisiae cln2 rad14 strain, active compounds read high
Summary of the method: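 Relative to vehicle controls, growth inhibition of compound-treated cln2 rad14 yeast was recorded.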

[11] = NCI Yeast Anticancer Drug Screen. Data for the bub3 strain (AID 167); conditions: S. cerevisiae bub3 mutant strain, active compounds read high
Summary of the method: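 Inhibition values come from growth of compound-treated mutant yeast normalised to vehicle-treated controls.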

[12] = NCI Yeast Anticancer Drug Screen. Data for the wt2 strain (AID 169);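 note: 0% = growth of vehicle-treated yeast cultures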; conditions: S. cerevisiae wt2 strain growth inhibition, active compounds read high
Summary of the method: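 Values express reduction in yeast growth under compound treatment, referenced to vehicle-treated cells.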

[13] = NCI Yeast Anticancer Drug Screen. Data for the mlh1 strain (AID 171);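 note: 0% = growth of vehicle-treated control cultures of the same strain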; conditions: S. cerevisiae mlh1 strain growth inhibition, active compounds read high
Summary of the method: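 Steps: expose the defined-mutant yeast strain to compound; expose a parallel culture to vehicle; measure growth; express compound effect as inhibition relative to the vehicle culture.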

[14] = NCI Yeast Anticancer Drug Screen. Data for the sgs1 strain (AID 173);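 note: 0% = growth of vehicle-only control cultures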; conditions: S. cerevisiae sgs1 mutant, active compounds read high
Summary of the method: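 Treat defined-mutant yeast with compound; measure growth; calculate inhibition relative to vehicle-treated cells.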

[15] = NCI Yeast Anticancer Drug Screen. Data for the mlh1 rad18 strain (AID 175); conditions: S. cerevisiae mlh1 rad18 strain growth inhibition, active compounds read high
Summary of the method: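 Test agents were incubated with a yeast strain of defined genotype (DNA damage repair defect). Inhibition of growth was derived by comparison with vehicle-exposed cultures.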

[16] = NCI Yeast Anticancer Drug Screen. Data for the rad18 strain (AID 177); conditions: S. cerevisiae rad18 mutant growth inhibition, active compounds read high
Summary of the method: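 A genetically defined yeast mutant impaired in DNA damage repair was treated with test compounds, then its growth was measured against cultures receiving vehicle alone.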

[17] = at 5.0 µM (retest, dose inferred, filed as 0.5)
[18] = at 50.0 µM (retest, dose inferred, filed as 5.0)

Measured: growth inhibition

CNC(=O)OCc1c(COC(=O)NC)c(C)n(-c2ccc(Br)cc2)c1C
inactive: [1]; at 1.2 µM -7% | [1]; at 3.7 µM -6% | [1]; at 11.0 µM -8% | [1]; at 33.0 µM 6% | [2]; at 1.2 µM -41% | [2]; at 3.7 µM -38% | [2]; at 11.0 µM -37% | [2]; at 33.0 µM -32% | [3]; at 1.2 µM -25% | [3]; at 3.7 µM -19% | [3]; at 11.0 µM -24% | [3]; at 33.0 µM -25% | [3]; at 100.0 µM -3% | [4]; at 1.2 µM -15% | [4]; at 3.7 µM -17% | [4]; at 11.0 µM -20% | [4]; at 33.0 µM 14% | [5]; at 1.2 µM -15% | [5]; at 3.7 µM -27% | [5]; [17] 27% | [5]; at 11.0 µM -17% | [5]; at 33.0 µM -2% | [5]; [18] 46% | [5]; at 50.0 µM 30.4% | [6]; at 1.2 µM -37% | [6]; at 3.7 µM -24% | [6]; [17] 22% | [6]; at 11.0 µM -23% | [6]; at 33.0 µM -8% | [6]; [18] 23% | [6]; at 50.0 µM 13% | [7]; at 1.2 µM -23% | [7]; at 3.7 µM -16% | [7]; at 11.0 µM -7% | [8]; [17] 4% | [8]; [18] -61% | [9]; at 1.2 µM -7% | [9]; at 3.7 µM 0% | [9]; at 11.0 µM -1% | [9]; at 33.0 µM -2% | [9]; at 100.0 µM 69% | [10]; [17] 10% | [10]; [18] -81% | [10]; at 50.0 µM 30% | [11]; at 1.2 µM -29% | [11]; at 3.7 µM -18% | [11]; [17] 0% | [11]; at 11.0 µM -18% | [11]; at 33.0 µM 41% | [11]; [18] -63% | [12]; at 1.2 µM -28% | [12]; at 3.7 µM -19% | [12]; at 11.0 µM -19% | [12]; at 33.0 µM -13% | [13]; at 1.2 µM -26% | [13]; at 3.7 µM -13% | [13]; at 11.0 µM 9% | [13]; at 33.0 µM 59% | [14]; at 1.2 µM 15% | [14]; at 3.7 µM 12% | [14]; at 11.0 µM 19% | [14]; at 33.0 µM 32% | [15]; [17] 25% | [16]; at 1.2 µM -19% | [16]; at 3.7 µM -12% | [16]; at 11.0 µM -5% | [16]; at 33.0 µM 43%
active: [1]; at 100.0 µM 87% | [2]; at 100.0 µM 98% | [4]; at 100.0 µM 99% | [5]; at 100.0 µM 91% | [6]; at 100.0 µM 97% | [7]; at 33.0 µM 73% | [7]; at 100.0 µM 98% | [8]; at 50.0 µM 78% | [11]; at 50.0 µM 85% | [11]; at 100.0 µM 98% | [12]; at 100.0 µM 96% | [13]; at 100.0 µM 97% | [14]; at 100.0 µM 96% | [15]; [18] 84% | [15]; at 50.0 µM 86.8% | [16]; at 100.0 µM 96%

COc1ccc2cc(C(C)C(=O)N3CCOC3=O)ccc2c1 (stereo not drawn)
active: [11]; [18] 75%
inactive: [1]; at 1.2 µM -9% | [1]; at 3.7 µM -16% | [1]; at 11.0 µM -7% | [1]; at 33.0 µM -8% | [1]; at 100.0 µM 12% | [2]; at 1.2 µM -34% | [2]; at 3.7 µM -34% | [2]; at 11.0 µM -29% | [2]; at 33.0 µM -31% | [2]; at 100.0 µM -22% | [3]; at 1.2 µM 5% | [3]; at 3.7 µM 5% | [3]; at 11.0 µM 7% | [3]; at 33.0 µM 9% | [3]; at 100.0 µM 22% | [4]; at 1.2 µM 5% | [4]; at 3.7 µM 6% | [4]; at 11.0 µM 7% | [4]; at 33.0 µM 21% | [4]; at 100.0 µM 45% | [5]; at 1.2 µM 21% | [5]; at 3.7 µM 24% | [5]; [17] -14% | [5]; at 11.0 µM 15% | [5]; at 33.0 µM 23% | [5]; [18] 27% | [5]; at 50.0 µM 60.6% | [5]; at 100.0 µM 50% | [6]; at 1.2 µM -21% | [6]; at 3.7 µM -28% | [6]; [17] -11% | [6]; at 11.0 µM -27% | [6]; at 33.0 µM -19% | [6]; [18] 9% | [6]; at 50.0 µM 23.9% | [6]; at 100.0 µM 11% | [7]; at 1.2 µM -18% | [7]; at 3.7 µM -20% | [7]; at 11.0 µM -22% | [7]; at 33.0 µM -17% | [7]; at 100.0 µM 50% | [8]; [17] 7% | [8]; [18] 37% | [8]; at 50.0 µM 57.1% | [9]; at 1.2 µM 11% | [9]; at 3.7 µM 5% | [9]; at 11.0 µM -3% | [9]; at 33.0 µM -6% | [9]; at 100.0 µM 11% | [10]; [17] 16% | [10]; [18] 17% | [10]; at 50.0 µM 24.7% | [11]; at 1.2 µM 29% | [11]; at 3.7 µM 25% | [11]; [17] -15% | [11]; at 11.0 µM 24% | [11]; at 33.0 µM 21% | [11]; at 50.0 µM 29.2% | [11]; at 100.0 µM 40%
